Screening results (PubChem BioAssay)
DUX4 inh: DUX4-mediated transcription inhibition; 37,000 compounds, 0.8% hits; AID 1224904; activity change, negative = inhibition, % (no concentration beside the values); 293T-iDUX4 ZSCAN4-Gaussia luciferase reporter, 24 h; hits give low values;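 active = mean inhibition of at least 10% in the main channel, exceeding the control channel by a set limit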;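 note: 0% = median of neutral control wells and -100% = median of positive control wells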
Active calls of the source: *; ! = repeats disagree. The sample as a whole holds a higher share of hits than the screen did.

SMILES	DUX4 inh
C/C=C/c1ccc(C2[C@@H]3CN(Cc4ccccn4)C[C@H]2N3)cc1 (stereo partly drawn)	-2
CC(=O)N1[C@@H]2c3ccc(-c4cccc(C(=O)N(C)C)c4)c(=O)n3C[C@H]1[C@H](CO)[C@H]2C(=O)O	0
C/C=C/c1ccc(C2[C@@H]3CN(C(C)=O)C[C@H]2N3)cc1 (stereo partly drawn)	-21*!
O=C(Cc1ccncc1)N1CCCCN2[C@H](C1)[C@H](c1ccc(C#Cc3ccccc3F)cc1)[C@@H]2CO	-63*
O=C(O)[C@H]1[C@H](CO)[C@H]2Cn3c(ccc(-c4ccccc4F)c3=O)[C@@H]1N2C(=O)Nc1ccccc1	8
C/C=C/c1ccc(C2[C@@H]3CN(C(=O)C4CCCC4)C[C@H]2N3)cc1 (stereo partly drawn)	12
CCCN1[C@@H]2c3ccc(-c4ccccc4)c(=O)n3C[C@H]1[C@H](CO)[C@H]2C(=O)OC	0
O=C(Cc1ccccc1)N1CCCCN2[C@H](CO)[C@@H](c3ccc(C#CC4(O)CCCC4)cc3)[C@H]2C1	-6
COc1ccc(-c2ccc3n(c2=O)C[C@@H]2[C@@H](CO)[C@H](C(=O)O)[C@H]3N2C(=O)c2ccccc2F)cc1	0
N#Cc1ccc(-c2ccc([C@@H]3[C@@H](CO)N4CCCCN(C(=O)Cc5ccccc5)C[C@H]34)cc2)cc1	5
